Measurements: PubChem BioAssay (NCI)
About 79,000 compounds went through this panel and 15% of them were active in at least one assay; those are over-represented in the sample as a whole. Unmarked numbers belong to inactive results. Activity calls are given as the source filed them. No stated cut-off is given here; in the data, active means growth inhibition above about 70%; inactive means the rest.

test: NCI Yeast Anticancer Drug Screen. Data for the sgs1 mgt1 strain (AID 161);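 further: 0% = growth of cultures given vehicle only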; settings: S. cerevisiae sgs1 mgt1 strain, at 50.0 µM, active compounds read high
Method in brief: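 Yeast cells carrying a defined DNA-repair defect were exposed to test compounds. Growth inhibition was measured relative to vehicle-treated controls.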

Compound	growth inhibition
Cc1cc(O)c(C(=O)/C=C/c2cccnc2)c(=O)[nH]1	84.8% (active)
Oc1ccccc1C(=NNc1ccccc1)c1ccccc1O	94.8% (active)
Cn1c(=S)c2[nH]c(SCCN3CCCCC3)nc2n(C)c1=O	99.2% (active)
Cc1cc(=O)n(-c2cc3cccccc-3n2)[nH]1	97.8% (active)
CC(=O)OCC1OC(n2c(O)c(N=NC(N)=S)c3ccc([N+](=O)[O-])cc32)C(OC(C)=O)C1OC(C)=O (stereo unspecified)	71.5% (active)
COC(=O)NNc1c([N+](=O)[O-])cnn(-c2ccccc2)c1=O	14%
CC(=O)N(C1=C(Cl)C(=O)c2ccccc2C1=O)c1ccc(F)cc1	99.4% (active)
COC(=O)CC1c2cc(OC)c3cccc(OC)c3c2CCC1(C)C(=O)OC (stereo unspecified)	93.2% (active)
CC[n+]1c(/C=C/c2ccc(N(C)C)cc2)ccc2ccccc21	98% (active)
COc1ccc(SC2=C(N(C)C)C(=O)c3ccccc3C2=O)cc1	63.2%
C1=C(c2ccccc2)C(=Nc2ccccc2)SC1=Nc1ccccc1	99.5% (active)
Cc1c(O)c(Br)c(Br)c(Br)c1Br	96.1% (active)
CC1(C)OC(C(COC(=O)c2ccc([N+](=O)[O-])cc2)OS(=O)(=O)c2ccc([N+](=O)[O-])cc2)C(C(SCc2ccccc2)SCc2ccccc2)O1 (stereo unspecified)	46.6%
Cc1cccc(Cc2ccc(Cl)cc2)c1O	99.5% (active)
C=C(CN(C)C)C(=O)c1ccccc1[N+](=O)[O-]	74.2% (active)
CCCCN(CCCC)CC(O)c1cc(-c2ccc(Cl)cc2)nc2c(C)cccc12 (stereo unspecified)	98.4% (active)
